MRP reversal – MRP-mediated drug resistance reversal; AID 602; differential viability (reversal), % at 10 µM; H69AR cells + 2 uM doxorubicin, CellTiter-Glo, 72 h; 85,000 tested, 0.04% active;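 active means viability drop by adding the cancer drug above about 55%, with treated viability meeting a 40% cutoff, limit read from the data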;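 further: larger differential means the compound sensitizes cells more to doxorubicin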
MRP1 act – MRP-1 activation; H69AR cells + doxorubicin, viability rescue, CellTiter-Glo; viability increase, % at 10 µM; 140,000 tested, 0.61% active; AID 799;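 active means viability gain under doxorubicin at or above a set limit, the compound median plus 3 SD, cut at about 4.7% in these data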;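 further: MRP-1 overexpressing cells given doxorubicin 25 µM after compound pretreatment; 18-22 h compound pretreatment then 72 h with doxorubicin before readout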
Phagocyt inh – inhibitors of macrophage phagocytosis; 110,000 tested, 0.07% active; J774A.1 macrophage IgG-bead phagocytosis, imaging; inhibition, % at 5 µM;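 active means inhibition above the mean of the plate negative controls plus 5 SD, cut at about 13% in these data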;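 further: phagocytic index as fraction of beads internalized from green versus red external bead signal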
A number is an active result; [ ] = another dose, or the depositor's remark. Most compounds without a hit are left out; they make up all but 0.69% or so of the library.

Results for CCOc1ccc(C(=O)N/N=C/c2ccccc2[N+](=O)[O-])cc1 ?
MRP1 act: inactive; Phagocyt inh: inactive

What do the screens show for `O=C(O)C[CH2][Ge](=[O])[O][Ge](=[O])[CH2]CC(=O)O`?
MRP reversal: inactive

How did O=C(Nc1ccc2c(c1)OCO2)NC1CCN(Cc2ccccc2)CC1 do in these assays?
MRP1 act: inactive; Phagocyt inh: 28[artifact]

What do the screens show for `COc1ccc2oc(=O)c(C(=O)N3CCN(C45CC6CC(CC(C6)C4)C5)CC3)cc2c1`?
MRP reversal: inactive

What do the screens show for `CN1C2CCC1/C(=C\c1ccccc1F)C(=O)/C2=C/c1ccccc1F`?
MRP1 act: inactive; Phagocyt inh: inactive

What do the screens show for `CCOC(=O)c1c(Nc2ccccc2)sc(/C=C2\C=Nc3ccccc32)c1O`?
MRP reversal: inactive; MRP1 act: inactive; Phagocyt inh: inactive

What do the screens show for `CC(NC(=O)C1CCCC1)c1ccc2c(c1)OCCO2` (centres undefined)?
MRP reversal: inactive; MRP1 act: inactive; Phagocyt inh: inactive

How did Cc1ccc(NC(=O)CN(C)C(=O)/C=C/c2cccs2)cc1 do in these assays?
MRP1 act: inactive; Phagocyt inh: inactive

How did COc1cccc(/C=N/NC(=O)C(=O)NCc2ccco2)c1O do in these assays?
MRP1 act: 6.0; Phagocyt inh: inactive

What do the screens show for `O=[N+]([O-])c1cccc(/C=N/N2CCN(c3ccccn3)CC2)c1`?
MRP1 act: inactive; Phagocyt inh: inactive

Results for O=C(Nc1ccc2c(c1)OCO2)C1CCN(S(=O)(=O)Cc2ccccc2)CC1 ?
MRP reversal: inactive; MRP1 act: inactive; Phagocyt inh: inactive

How did CC(=O)c1ccc(OC2OCCOC2Oc2ccc(C(C)=O)cc2)cc1 (centres undefined) do in these assays?
MRP1 act: inactive; Phagocyt inh: inactive

How did C=CCn1c(CNc2ccccc2)nnc1SCC(=O)N/N=C/c1ccccc1O do in these assays?
MRP1 act: 5.3; Phagocyt inh: inactive

What do the screens show for `CC(=O)c1ccc(NC(=O)CN2C(=O)/C(=C/C(C)=C/c3ccccc3)SC2=S)cc1`?
MRP1 act: 8.5; Phagocyt inh: inactive

How did CCOC(=O)C(NC(=O)Nc1ccc(C(N)=O)cc1)(c1ccccc1)C(F)(F)F (centres undefined) do in these assays?
MRP1 act: inactive; Phagocyt inh: inactive

Results for Cc1ccc(CS/C(Nc2ccccc2C)=C(\C#N)C(N)=O)c(C)c1 ?
MRP1 act: inactive; Phagocyt inh: inactive

How did Cc1ccc(S(=O)(=O)N2CCC(C(=O)N[C@@H](C)C(=O)Nc3ccc4c(c3)OCO4)CC2)cc1 do in these assays?
MRP reversal: inactive; MRP1 act: 6.2; Phagocyt inh: inactive

What do the screens show for `CCOC(=O)c1c(-c2cccs2)csc1NC(C)=O`?
MRP reversal: inactive; MRP1 act: inactive

How did CCn1c(C)cs/c1=N\C(=S)Nc1ccccc1C do in these assays?
MRP1 act: inactive; Phagocyt inh: inactive

Results for Cc1ccc(/C=N/Nc2ncc(Cl)cc2Cl)s1 ?
MRP reversal: inactive; MRP1 act: inactive; Phagocyt inh: inactive

Results for O=C1c2ccsc2SCCN1Cc1c(Cl)cccc1Cl ?
MRP reversal: inactive; MRP1 act: 7.0; Phagocyt inh: inactive

What do the screens show for `O=C(NN1C(=O)/C(=C\c2cccnc2)SC1=S)C(c1ccccc1)c1ccccc1`?
MRP1 act: 5.5; Phagocyt inh: inactive

What do the screens show for `CCCCCCNCc1c(F)cccc1Cl`?
MRP1 act: inactive; Phagocyt inh: inactive

What do the screens show for `COC(=O)c1ccc(COc2cc(O)c3c(c2)OC(C)(C)CC3=O)cc1`?
MRP reversal: inactive; MRP1 act: 6.1; Phagocyt inh: inactive

How did Cc1ccc(NC(=O)N(Cc2cccs2)Cc2cc3cc4c(cc3[nH]c2=O)OCO4)cc1 do in these assays?
MRP1 act: inactive; Phagocyt inh: inactive

What do the screens show for `CC(C)NC(=S)N/N=C/c1cc(Br)ccc1O`?
MRP1 act: 5.0; Phagocyt inh: inactive

How did Fc1ccc(-n2nnnc2-c2cnc(-c3cccs3)nc2C(F)(F)F)cc1 do in these assays?
MRP1 act: 5.1; Phagocyt inh: inactive

How did O=C(N/N=C/c1cc(Br)ccc1O)c1ccccc1Cl do in these assays?
MRP1 act: inactive; Phagocyt inh: inactive

Results for CN=C(Nc1ccc(Cl)cc1)c1ccc(C(F)(F)F)cc1 ?
MRP1 act: inactive

How did C=CCc1c(C)nc(C)nc1N/N=C/c1ccccc1 do in these assays?
MRP reversal: inactive; MRP1 act: inactive; Phagocyt inh: inactive

Results for CCn1c(C)cc(/C=C2\NC(=O)N(Cc3ccc(Cl)cc3)C2=O)c1C ?
MRP1 act: 9.5

What do the screens show for `CC(C)CCOc1ncnc2c1sc1nc3c(cc12)CSC(C)(C)C3`?
MRP reversal: inactive; MRP1 act: 6.3

How did Cc1cccc(NC(=O)CNC(=O)COc2ccc(-c3ccc(C#N)cc3)cc2)c1C do in these assays?
MRP1 act: inactive; Phagocyt inh: inactive

What do the screens show for `CN(C)S(=O)(=O)c1cccc(NC(=O)COC(=O)CCSc2ccc(Cl)cc2)c1`?
MRP1 act: inactive; Phagocyt inh: inactive

What do the screens show for `Cc1ccc(/C=N/NC(=S)NC(C)C)o1`?
MRP1 act: inactive; Phagocyt inh: inactive

What do the screens show for `COC(=O)c1c(NC(=O)c2cccs2)sc2c1CCC(C)C2` (centres undefined)?
MRP reversal: inactive; MRP1 act: inactive; Phagocyt inh: inactive

How did O=C(NN1C(=O)C2C(c3ccccc3)C=CC(c3ccccc3)C2C1=O)c1cccc(Br)c1 (centres undefined) do in these assays?
MRP1 act: inactive; Phagocyt inh: inactive

What do the screens show for `Cc1ccc(NC(=O)CCCN2C(=O)/C(=C/C=C/c3ccccc3)SC2=S)cc1`?
MRP1 act: inactive; Phagocyt inh: inactive

What do the screens show for `CCOC(=O)c1nnc(-c2ccc(C)cc2)nc1Oc1ccc(Cl)cc1Cl`?
MRP1 act: 5.0

Results for CCc1ccc(/C(C)=N/Nc2cc(Cl)nc(C)n2)cc1 ?
MRP1 act: 7.9

Results for Cc1ccc(/C=C2/SC(=S)N(CC(=O)Nc3ncc(Cc4ccc(C)cc4)s3)C2=O)cc1 ?
MRP reversal: inactive; MRP1 act: inactive; Phagocyt inh: inactive

What do the screens show for `O=C(CSCc1ccc(Cl)cc1)N/N=C/c1ccccc1`?
MRP1 act: 4.8; Phagocyt inh: inactive

What do the screens show for `COc1ccccc1/C=C(/C(=O)OCC(=O)N(C)Cc1ccccc1)c1ccccc1`?
MRP1 act: inactive; Phagocyt inh: inactive

Results for CN(C)S(=O)(=O)c1cccc(C(=O)OCC(=O)Nc2sccc2C#N)c1 ?
MRP1 act: inactive

Results for COC(=O)CCc1c(C)[nH]c(C(=O)OCc2ccccc2)c1C ?
MRP reversal: inactive; MRP1 act: 5.1; Phagocyt inh: inactive

How did Cc1nc(OCc2ccccc2)c2sc3nc4c(cc3c2n1)COC(C)(C)C4 do in these assays?
MRP reversal: inactive; MRP1 act: 6.1; Phagocyt inh: inactive

How did O=c1c2ccccc2cnn1Cc1n[nH]c(=S)n1-c1ccccc1Cl do in these assays?
MRP1 act: inactive; Phagocyt inh: inactive

Results for O=C(Nc1ccccc1)C1=C(O)CC(c2ccc(Cl)cc2)N2CCN=C12 (centres undefined) ?
MRP1 act: inactive; Phagocyt inh: inactive

Results for COc1ccc(CCNC(=O)CSCc2ccc(Cl)cc2)cc1OC ?
MRP1 act: 5.0

High-throughput results: PubChem, several laboratories
